Results: PubChem BioAssay AID1159580 (chemical genetic matrix, 2015)
Among all 5,500 compounds or so, about 2,000 (36%) were called active. Not shown: some 18% with an inconclusive outcome. No stated cut-off is given here; in the data, active means normalized growth mostly below about 0.91 (no sharp cut-off); inconclusive means no clear call, values can overlap the other calls; inactive means mostly above about 0.92. The list shows a part of the results.

Assay: chemical genetic growth profiling, strain panel (AID 1159580);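 further: tested at 20 µM; growth read once vehicle control cultures reached saturation at 30 °C; 1 = growth at the plate median or of vehicle wells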
Conditions: S. cerevisiae deletion strains, growth OD

Measured: normalized growth

COc1cccc2c(C)cc(=O)[nH]c12
inactive: locus YAL021C, strain ccr4, stronger effect = lower value 1.01 | locus YAL026C, strain drs2, stronger effect = lower value 0.972 | locus YAL030W, strain snc1, stronger effect = lower value 0.977 | locus YBL061C, strain skt5, stronger effect = lower value 0.938 | locus YBR009C, strain hhf1, stronger effect = lower value 0.938 | locus YBR021W, strain FUR4, stronger effect = lower value 1.07 | locus YBR023C, strain chs3, stronger effect = lower value 0.928 | locus YBR171W, strain sec66, stronger effect = lower value 0.963 | locus YBR229C, strain ROT2, stronger effect = lower value 0.969 | locus YBR279W, strain paf1, stronger effect = lower value 0.987 | locus YCL011C, strain gbp2, stronger effect = lower value 0.924 | locus YCL016C, strain dcc1, stronger effect = lower value 0.949 | locus YCL029C, strain bik1, stronger effect = lower value 0.932 | locus YCL061C, strain MRC1, stronger effect = lower value 0.956 | locus YCL069W, strain vba3, stronger effect = lower value 0.98 | locus YCR088W, strain abp1, stronger effect = lower value 0.972 | locus YDL005C, strain med2, stronger effect = lower value 0.992 | locus YDL035C, strain GPR1, stronger effect = lower value 0.958 | locus YDL040C, strain nat1, stronger effect = lower value 0.972 | locus YDL074C, strain BRE1, stronger effect = lower value 0.853 | locus YDL101C, strain DUN1, stronger effect = lower value 0.941 | locus YDL134C, strain PPH21, stronger effect = lower value 0.961 | locus YDL185W, strain tfp1, stronger effect = lower value 0.933 | locus YDR001C, strain nth1, stronger effect = lower value 0.957 | locus YDR069C, strain doa4, stronger effect = lower value 0.971 | locus YDR137W, strain rgp1, stronger effect = lower value 0.847 | locus YDR159W, strain sac3, stronger effect = lower value 0.862 | locus YDR162C, strain NBP2, stronger effect = lower value 0.881 | locus YDR297W, strain sur2, stronger effect = lower value 0.974 | locus YDR318W, strain mcm21, stronger effect = lower value 0.949 | locus YDR334W, strain swr1, stronger effect = lower value 0.978 | locus YDR335W, strain msn5, stronger effect = lower value 0.941 | locus YDR388W, stronger effect = lower value 0.929 | locus YEL003W, strain gim4, stronger effect = lower value 0.971 | locus YEL037C, strain rad23, stronger effect = lower value 0.974 | locus YEL061C, strain CIN8 (second series), stronger effect = lower value 0.969 | locus YEL061C, strain CIN8, stronger effect = lower value 0.963 | locus YER015W, strain faa2, stronger effect = lower value 0.986 | locus YER016W, strain bim1, stronger effect = lower value 0.953 | locus YER110C, stronger effect = lower value 0.946 | locus YER111C, strain swi4, stronger effect = lower value 0.977 | locus YER155C, strain BEM2, stronger effect = lower value 0.946 | locus YER167W, strain BCK2, stronger effect = lower value 0.947 | locus YFR010W, strain ubp6, stronger effect = lower value 0.975 | locus YGL078C, strain dbp3, stronger effect = lower value 0.962 | locus YGL167C, strain pmr1, stronger effect = lower value 0.982 | locus YGL173C, strain kem1, stronger effect = lower value 0.962 | locus YGL227W, strain vid30, stronger effect = lower value 0.961 | locus YGL248W, strain PDE1, stronger effect = lower value 0.919 | locus YGR078C, strain PAC10, stronger effect = lower value 0.904 | locus YGR252W, strain gcn5, stronger effect = lower value 0.874 | locus YHR013C, strain ard1, stronger effect = lower value 0.848 | locus YHR027C, strain rpn1, stronger effect = lower value 0.984 | locus YHR030C, strain SLT2, stronger effect = lower value 0.945 | locus YHR079C, strain IRE1 (second series), stronger effect = lower value 0.933 | locus YHR094C, strain hxt1, stronger effect = lower value 0.953 | locus YHR129C, strain ARP1, stronger effect = lower value 0.936 | locus YIL066C, strain RNR3, stronger effect = lower value 0.929 | locus YIL073C, strain SPO22, stronger effect = lower value 0.812 | locus YIL125W, strain kgd1, stronger effect = lower value 0.96 | locus YIR030C, strain dcg1, stronger effect = lower value 0.954 | locus YJL092W, strain hpr5, stronger effect = lower value 0.972 | locus YJL095W, strain BCK1 (second series), stronger effect = lower value 0.965 | locus YJL115W, strain asf1, stronger effect = lower value 0.981 | locus YJL129C, strain trk1, stronger effect = lower value 0.966 | locus YJL134W, strain LCB3, stronger effect = lower value 0.968 | locus YJL154C, strain vps35, stronger effect = lower value 0.979 | locus YJL164C, strain tpk1, stronger effect = lower value 0.949 | locus YJL168C, strain set2, stronger effect = lower value 0.948 | locus YJL187C, strain SWE1 (second series), stronger effect = lower value 0.908 | locus YJL187C, strain SWE1, stronger effect = lower value 0.989 | locus YJR043C, strain POL32, stronger effect = lower value 0.885 | locus YKL068W, stronger effect = lower value 0.951 | locus YKL085W, strain MDH1 (second series), stronger effect = lower value 0.941 | locus YKL085W, strain MDH1, stronger effect = lower value 0.941 | locus YKL160W, strain elf1, stronger effect = lower value 0.944 | locus YKR026C, strain gcn3, stronger effect = lower value 0.972 | locus YKR091W, strain srl3, stronger effect = lower value 0.981 | locus YLL026W, stronger effect = lower value 0.952 | locus YLL041C, strain sdh2, stronger effect = lower value 0.956 | locus YLR027C, strain aat2, stronger effect = lower value 0.955 | locus YLR039C, strain RIC1, stronger effect = lower value 0.697 | locus YLR058C, strain SHM2, stronger effect = lower value 0.94 | locus YLR102C, strain apc9, stronger effect = lower value 0.942 | locus YLR221C, strain rsa3, stronger effect = lower value 0.949 | locus YLR258W, strain gsy2, stronger effect = lower value 0.941 | locus YLR262C, strain YPT6 (second series), stronger effect = lower value 0.887 | locus YLR262C, strain YPT6, stronger effect = lower value 0.732 | locus YLR268W, strain sec22, stronger effect = lower value 0.9 | locus YLR320W, strain mms22, stronger effect = lower value 0.94 | locus YLR342W, strain FKS1 (second series), stronger effect = lower value 0.838 | locus YLR342W, strain FKS1, stronger effect = lower value 0.957 | locus YLR357W, strain rsc2, stronger effect = lower value 0.974 | locus YLR370C, strain arc18, stronger effect = lower value 0.932 | locus YLR384C, strain iki3, stronger effect = lower value 0.981 | locus YML016C, strain PPZ1, stronger effect = lower value 0.958 | locus YML032C, strain rad52, stronger effect = lower value 0.948 | locus YML124C, strain tub3, stronger effect = lower value 0.952 | locus YMR058W, strain fet3, stronger effect = lower value 0.955 | locus YMR078C, strain ctf18, stronger effect = lower value 0.937 | locus YMR125W, strain sto1, stronger effect = lower value 0.959 | locus YMR129W, stronger effect = lower value 0.958 | locus YMR205C, strain PFK2, stronger effect = lower value 0.958 | locus YMR223W, strain ubp8, stronger effect = lower value 0.942 | locus YMR231W, strain pep5, stronger effect = lower value 1 | locus YMR307W, strain GAS1, stronger effect = lower value 0.974 | locus YNL067W, strain RPL9B, stronger effect = lower value 0.875 | locus YNL209W, strain ssb2, stronger effect = lower value 0.991 | locus YNL248C, strain rpa49, stronger effect = lower value 0.968 | locus YNL250W, strain rad50, stronger effect = lower value 0.925 | locus YNL271C, strain bni1, stronger effect = lower value 0.955 | locus YNL298W, strain CLA4, stronger effect = lower value 0.978 | locus YNL307C, strain MCK1, stronger effect = lower value 0.91 | locus YNL322C, strain KRE1 (second series), stronger effect = lower value 0.977 | locus YNL322C, strain KRE1, stronger effect = lower value 0.971 | locus YNR049C, strain mso1, stronger effect = lower value 0.97 | locus YNR052C, strain pop2, stronger effect = lower value 0.986 | locus YOL012C, strain htz1 1.3 | locus YOL147C, strain pex11, stronger effect = lower value 0.945 | locus YOR001W, strain rrp6, stronger effect = lower value 0.954 | locus YOR061W, strain CKA2, stronger effect = lower value 0.965 | locus YOR069W, strain VPS5, stronger effect = lower value 0.965 | locus YOR070C, strain gyp1, stronger effect = lower value 0.965 | locus YOR080W, strain dia2, stronger effect = lower value 0.983 | locus YOR083W, strain WHI5, stronger effect = lower value 0.929 | locus YOR106W, strain vam3, stronger effect = lower value 0.938 | locus YOR136W, strain idh2, stronger effect = lower value 0.951 | locus YOR144C, strain elg1, stronger effect = lower value 0.964 | locus YOR265W, strain rbl2, stronger effect = lower value 0.966 | locus YOR290C, strain snf2, stronger effect = lower value 0.891 | locus YOR316C, strain cot1, stronger effect = lower value 0.937 | locus YPL051W, strain arl3, stronger effect = lower value 0.938 | locus YPL055C, strain LGE1, stronger effect = lower value 0.775 | locus YPL078C, strain atp4, stronger effect = lower value 0.896 | locus YPL106C, strain sse1, stronger effect = lower value 0.898 | locus YPL240C, strain hsp82, stronger effect = lower value 0.959 | locus YPL241C, strain CIN2, stronger effect = lower value 0.958 | locus YPR119W, strain clb2, stronger effect = lower value 0.937 | locus YPR141C, strain kar3, stronger effect = lower value 0.953 | locus YPR163C, strain tif3, stronger effect = lower value 0.933 | locus YPR167C, strain met16, stronger effect = lower value 0.959
active: locus YBR231C, strain swc5, stronger effect = lower value 0.909 | locus YDL192W, strain arf1, stronger effect = lower value 0.887 | locus YDR101C, strain arx1, stronger effect = lower value 0.908 | locus YDR195W, strain ref2 1.15 [resistant] | locus YDR392W, strain spt3, stronger effect = lower value 0.641 | locus YDR502C, strain sam2, stronger effect = lower value 0.875 | locus YER155C, strain BEM2 (second series), stronger effect = lower value 0.786 | locus YGL086W, strain mad1, stronger effect = lower value 0.889 | locus YGL240W, strain doc1, stronger effect = lower value 0.843 | locus YGL253W, strain hxk2, stronger effect = lower value 0.891 | locus YGR135W, strain pre9, stronger effect = lower value 0.887 | locus YHR142W, strain chs7, stronger effect = lower value 0.835 | locus YHR200W, strain rpn10, stronger effect = lower value 0.919 | locus YJL095W, strain BCK1, stronger effect = lower value 0.793 | locus YJL166W, strain qcr8, stronger effect = lower value 0.891 | locus YKL009W, strain mrt4, stronger effect = lower value 0.874 | locus YKR001C, strain vps1, stronger effect = lower value 0.802 | locus YLL001W, strain dnm1, stronger effect = lower value 0.893 | locus YLR330W, strain CHS5, stronger effect = lower value 0.896 | locus YLR371W, strain rom2, stronger effect = lower value 0.89 | locus YLR418C, strain cdc73, stronger effect = lower value 0.715 | locus YML120C, strain ndi1, stronger effect = lower value 0.911 | locus YMR263W, strain SAP30, stronger effect = lower value 0.855 | locus YNL071W, strain lat1, stronger effect = lower value 0.897 | locus YNL233W, strain BNI4, stronger effect = lower value 0.827 | locus YOL006C, strain TOP1, stronger effect = lower value 0.511 | locus YOR184W, strain ser1, stronger effect = lower value 0.847 | locus YOR270C, strain vph1, stronger effect = lower value 0.714 | strain wtn01, stronger effect = lower value 0.881
